# High-throughput results: PubChem, several laboratories
# phage Ecoli inh – E. coli growth loss with phage present. AID 651602. growth absorbance. inhibition, % at 11.9 µM. 0.26% of 360,000 active; in the data active = inhibition above about 11%
# Tat export inh – inhibitors of E. coli Tat protein transport | inhibition, % at 10 µM | E. coli MC4100 TorA-mCherry Tat export, fluorescence | 0.036% of 340,000 active | AID 488895;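 active = mean replicate inhibition at least 50% and at least half of replicates individually reaching 50%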;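 also: exported cargo escapes ClpAP degradation while cytoplasmic cargo is degraded and loses fluorescence; 0% = median of neutral control wells and 100% = median of NaSCN control wells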
# E coli growth-1 – blocks Escherichia coli growth; OD600 absorbance (concentration not given with the values); OD600, 23 h; active compounds read low; 0.21% of 330,000 active; AID 1053175;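 active = OD600 absorbance below the run mean of sample wells minus 3.6 SD, in any replicate, cut at about 0.56 in these data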
# E coli growth-2 – reduces bacterial viability in AddAB counter-screen; E. coli V3065 growth, OD600 absorbance, 18 h; inhibition, % at 11.9 µM; 0.27% of 330,000 active;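 active = inhibition above the campaign's mean inhibition across all tested compounds plus 3 SD, cut at about 9.9% in these data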;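 also: uninfected addAB+ strain grown without phage in ampicillin broth; 0% = DMSO wells and 100% = ciprofloxacin 0.95 µg/ml wells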
# AddAB inh – less growth of phage-infected E. coli with AddAB. E. coli expressing H. pylori AddAB, absorbance growth. inhibition, % at 11.9 µM. 0.29% of 330,000 active. AID 435030; in the data active = inhibition above about 12%;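 also: 0% = vehicle wells of infected cells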
# RecBCD conf – confirmation: growth loss of phage-infected RecBCD+ E. coli (RecBCD inhibitor screen); E. coli V66 + T4 2- phage, growth OD; inhibition, % at 11.9 µM; 45% of 890 active; shares compounds with phage Ecoli inh;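 active = mean inhibition over triplicates exceeding the hit threshold derived in the original primary screen, cut at about 11% in these data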
# Ecoli viability – counter-screen for RecBCD inhibitors: inhibitors of bacterial viability; shares compounds with phage Ecoli inh; E. coli viability, absorbance (OD) growth; inhibition, % at 11.9 µM; 29% of 890 active; AID 651983; in the data active = inhibition above about 20%;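 also: E. coli strain V66 grown with compound alone and no phage infection; 0% = bacteria with DMSO vehicle only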
# AddAB phage OD – growth loss of phage-infected AddAB E. coli, RecBCD counter-screen. shares compounds with phage Ecoli inh. E. coli expressing H. pylori AddAB + T4 phage, OD growth; gene 2 mutant T4, recBCD-deleted host. inhibition, % at 11.9 µM. 45% of 890 active;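 active = mean inhibition above the solvent-only control wells' mean plus 3 SD, cut at about 22% in these data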;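 also: higher means less bacterial growth from phage killing when AddAB is blocked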
# * = called active by the depositor; / = no result given; ! = not confirmed by another sample. Only some compounds are listed: those with a hit (about 0.5% of all), similar ones and a draw of the others.
SMILES,phage Ecoli inh,Tat export inh,E coli growth-1,E coli growth-2,AddAB inh,RecBCD conf,Ecoli viability,AddAB phage OD
COC1=C(C)C(=O)O[C@]12C(=O)C(C)=C1CCCCN3C(C4CC(C)C(=O)O4)CC[C@]132 (some centres not stated),/,/,0.69,/,/,/,/,/
CN(C)[C@@H]1C(=O)C(C(N)=O)=C(O)[C@@]2(O)C(=O)C3=C(O)c4c(O)cccc4[C@@](C)(O)C3[C@H](O)C12 (some centres not stated),98*,150*!,/,0,0,101*,102*,102*
Cc1cccc(-n2c(/C=C/c3ccc([N+](=O)[O-])o3)nc3ccccc3c2=O)c1,2,-4,0.65,3,5,/,/,/
CC(Cc1ccccc1)NC(=O)CCCCC(=O)NC(C)Cc1ccccc1 (configuration not stated),14*,1,/,0,0,-3,-2,-2
Oc1cc(Cl)c(Cl)c(Cl)c1Cl,13*,-9,/,/,/,14*,19,17
COCCNC(=O)Cn1cc(C(=O)c2ccccc2F)c2ccccc21,44*,-1,0.65,-1,-2,-2,-2,-3
O=[N+]([O-])c1ccc(N2CCOCC2)c2c1no[n+]2[O-],17*,/,/,/,/,11,13,98*
Cc1cc(C)cc(N2C(=O)NC(=O)C(=Cc3cccn3-c3ccc(Cl)cc3)C2=O)c1,/,/,0.72,/,/,/,/,/
COC(=O)C1=C(c2ccc(F)cc2OCc2ccccc2)CC2CCC1N2C(=O)NCc1ccccc1Br (configuration not stated),/,/,0.73,/,/,/,/,/
O=[N+]([O-])c1ccc(N2CCOCC2)c2cccnc12,4,-2,0.69,2,2,/,/,/
CN(C)[C@@H]1C(=O)C(C(N)=O)=C(O)[C@@]2(O)C(=O)C3=C(O)c4c(O)ccc(Cl)c4[C@@](C)(O)C3C[C@@H]12 (some centres not stated),99*,150*,/,/,/,101*,104*,105*
Cc1cc2c(C(C)C)c(O)c(O)c(C=O)c2c(O)c1-c1c(C)cc2c(C(C)C)c(O)c(O)c(C=O)c2c1O,15*,/,/,/,/,5,5,7
COC(=O)C1=C(c2ccccc2)CC2CCC1N2C(=O)NCc1ccccc1 (configuration not stated),/,/,0.66,/,/,/,/,/
O=C(Cn1cc(C(=O)c2ccccc2F)c2ccccc21)NCc1ccco1,0,-4,0.66,3,2,/,/,/
COc1cc2c3cc1Oc1cc(ccc1O)CC1c4c(cc(OC)c(O)c4Oc4ccc(cc4)CC3N(C)CC2)CCN1C (configuration not stated),/,/,0.7,/,/,/,/,/
O=c1c2ccccc2nc(/C=C/c2ccc([N+](=O)[O-])o2)n1-c1ccc(O)cc1,12*,-4,0.67,/,/,6,9,40*
CN(C)[C@@H]1C(=O)C(C(N)=O)=C(O)[C@@]2(O)C(=O)C3=C(O)c4c(O)cccc4[C@@](C)(O)[C@H]3C[C@@H]12,/,/,/,-1,-1,/,/,/
O=[N+]([O-])c1oc2ccc3ccccc3c2c1CCO,100*,-8,/,/,/,104*,105*,103*
